Several values for one entry are separate records, joined by “and”; a condition that tells them apart may be missing. Equal entries are not always repeated. Compounds without any hit were thinned out: in the full panel of roughly 83,000, 20% have a hit.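 How to read the values: 0–100, growth inhibition (40 = 60% inhibited); 0, no net growth; -100 to 0, cell death (-40 = 40% of starting cells died; -100 = all dead).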 Values without a mark were called inactive. Activity calls are given as the source filed them. The calls were made as follows: active = growth percent below 10; inactive = the rest.

The subject of this test is MDA-MB-468 breast. As to the kind of experiment: NCI-60 one-dose screen, 48 h (100 = growth as untreated, 0 = no growth, -100 = all killed). The conditions noted are these: 10 µM unless noted.
Regarding `CN(CCCCN(C)CCOS(C)(=O)=O)CCOS(C)(=O)=O`, the growth is 76.9%.

On to `COc1ccc2c(c1)c(-c1nc(-c3cn(C)c4ncccc34)cs1)cn2CCCCN1CCOCC1`, for which the growth was 35%.

Regarding `Cc1sc2c(c1C)C(c1ccc(Cl)cc1)=N[C@@H](CC(=O)OC(C)(C)C)c1nnc(C)n1-2`, the growth is -10.8% (active).

For `NC(=O)c1c(Br)c(Br)c(Br)c(Br)c1C(=O)O` (tested in a mixture with another compound), the growth is 93.7% and 101%.

As for `C[C@]12C[C@@H](CO)[C@H](O)C[C@@H]1CC[C@@H]1[C@@H]2CC[C@]2(C)[C@@H](O)CC[C@@H]12`, the growth is 106%.

`COC(=O)[C@@H](C)C[C@H](Cc1ccccc1)NC(=O)c1csc([C@@H](C[C@H](C(C)C)N(C)C(=O)[C@@H](NC(=O)[C@H]2CCCCN2C)c2ccc(F)cc2)OC(C)=O)n1`: the growth was 2.95% (active).

On to `COc1ccc([As]=[As]c2ccc(OC)c(NCS(=O)(=O)O)c2)cc1NCS(=O)(=O)O` (stereo not given), for which the growth is -54.2% (active).

`CCOC(=O)P(=O)(OCC)OCC`: the growth was 110%.

With `C=C1C(=O)O[C@H]2[C@H]1CC/C(COC(=O)C(=O)c1cn(Cc3ccccc3)c3ccccc13)=C\CC[C@@]1(C)O[C@@H]21`, the growth was -60.5% (active).

For `CC(=O)OCc1cc[c]([Hg][Cl])o1`, the growth was 21%.

On to `CCCc1cc(O)c2c3c(c(=O)oc2c1)CN(C)CC3`, for which the growth is -3.7% (active).

In the case of `Nc1ccc(Cl)cc1`, the growth was 97%.

`CCCCOC(=O)c1ccccc1C(=O)O.CCCCOC(=O)c1ccccc1C(=O)O.[Cu+2]`: the growth is 103%.

In the case of `N#CC(C#N)=C(C#N)C#N`, the growth was 102%.

Turning to `O=S(=O)(F)c1ccc(Cl)cc1`, the growth was 121%.

In the case of `CCNc1nc(Cl)nc(NCC)n1`, the growth was 106%.

As for `CC(=O)OC1CCC2(C)C(=CCC3C4CC(CN5CC5)C(=O)C4(C)CCC32)C1` (stereo not given), the growth is 1.98% (active).

Take `Brc1ccc2c(c1)c(-c1nc(-c3c[nH]c4ncccc34)cs1)cn2CCN1CCCCC1`: the growth is 79.2%.

Consider `COc1ccc(/C(C)=C(\c2ccc(OCCN3CCOCC3)cc2)c2ccc(OC(=O)Cc3ccccc3)cc2)cc1`, for which the growth is 104%.

Turning to `COc1ccccc1/C=C/[N+](=O)[O-]`, the growth is 22.6%.

`NC(=O)CNc1ccc([As]=[As]c2ccc(NCC(N)=O)cc2)cc1` (stereo not given): the growth is -6.99% (active).

With `C[C@@H]1O[C@@H](O[C@H]2CC[C@@]3(C)[C@H](CCC4[C@@H]3C(O)C[C@]3(C)[C@@H](c5ccc(=O)oc5)CC[C@]43O)C2)[C@H](O)[C@H](O)[C@H]1O` (stereo not given in full), the growth is -59.8% (active).

In the case of `CCC(O)(CN)c1ccccc1` (stereo not given), the growth is 101%.

Turning to `CN(C)CC1(N)C(=O)NC(=O)NC1=O`, the growth was 94.6%.

Take `CN1CC2CCC(C1)C2=O`: the growth is 106%.

As for `COc1ccc(/C=C\c2cc(OC)c(OC)c(OC)c2)c(NS(=O)(=O)c2ccc(F)cc2)c1O`, the growth is 15.9%.

Take `Nc1c(F)cc(-c2nc3cc(F)ccc3[se]2)cc1Br`: the growth was -35.4% (active).

`CC(=O)O[C@H]1C[C@H](O[C@H]2[C@@H](O)C[C@H](O[C@H]3[C@@H](O)C[C@H](O[C@H]4CC[C@@]5(C)C(CCC6C5C[C@@H](O)[C@]5(C)[C@@H](C7=CC(=O)OC7)CC[C@]65O)C4)O[C@@H]3C)O[C@@H]2C)O[C@H](C)[C@H]1O[C@@H]1O[C@H](CO)[C@@H](O)[C@H](O)[C@H]1O` (stereo not given in full): the growth was -56.2% (active).

For the compound `COP(=S)(OC)Oc1ccc(SC)c(C)c1`, the growth is 108%.

Consider `N#Cc1ccc(Cl)cc1`, for which the growth is 123%.

In the case of `CCCCCN(CCCCC)CC(O)c1cc(Cl)ccc1OC` (stereo not given), the growth was 57.7%.

Take `C/C(=C(\c1ccc(OCCN2CCOCC2)cc1)c1ccc(OC(=O)Cc2ccccc2)cc1)c1ccc(Cl)cc1`: the growth is 78.8%.

Regarding `C=CC[PH+](c1ccccc1)c1ccccc1.C=CC[PH+](c1ccccc1)c1ccccc1.[Pt+2].[S-]c1ncccn1.[S-]c1ncccn1`, the growth was -5.58% (active).

Turning to `[Cl][Hg][n]1cnc2c(Cl)c(Cl)c(Cl)cc21`, the growth was 115%.

As for `COc1cc2c(cc1OCc1ccccc1)C(CC(C)C)=[N+](C)CC2`, the growth was 2.12% (active).

In the case of `Cc1cc2c(cc1-c1ccnc(/C=C/C(=O)O)c1)C(C)(C)CCC2(C)C`, the growth was 97.1%.

Consider `CC1=C[C@H]2O[C@@H]3C[C@@H](O)[C@](C)([C@@]2(C)CC1)[C@@]31CO1`, for which the growth was 28.7%.

Consider `O=C1CCC2(O)[C@@H]3Cc4ccc(O)c5c4[C@]2(CCN3Cc2ccoc2)C1O5` (stereo not given in full), for which the growth is 97.3%.

As for `CC(=O)O[C@@H]1C2=C(C)C3(CC3)[C@@](C)(O)C(=O)C2=C[C@@]1(C)CO`, the growth was -54% (active).

On to `N#Cc1ncc(/N=C/c2ccc(N(CCCl)CCCl)cc2)s1`, for which the growth was -2.43% (active).

(Values after PubChem BioAssay (NCI).)
